Assay [1] in a line: ATG_GRE_CIS: Attagene CIS-FACTORIAL HepG2 Assay for human Glucocorticoid Response Elements (GRE) (AID 2282947; active means hit-call score of the fitted dose curve at least 0.9, where 1 is the maximum; inactive means score below 0.9). The note with it: HepG2 GRE cis-reporter, Attagene multiplex mRNA; actives raise or lower the signal. The method, boiled down:
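HepG2, transient cis-reporter transfection, 24 h. Reporter mRNA: RT-PCR then CE, fluorescence. Fit both directions vs DMSO.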

A short description of assay [2]: ATG_PBREM_CIS: Attagene CIS-FACTORIAL HepG2 Assay for human Phenobarbital-responsive Enhancer Module (PBREM) (AID 2282955; active means hit-call score of the fitted dose curve at least 0.9, where 1 is the maximum; inactive means score below 0.9). The note with it: HepG2 PBREM cis-reporter, Attagene multiplexed transcription; actives raise or lower the signal. The method, boiled down:
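Multiplexed cis-reporter readout in human hepatoma HepG2 cells; PBREM-regulated transcript quantified after 24 h exposure by fluorescent RT-PCR fragment analysis. Signal changes up or down fitted relative to DMSO.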

Assay [3] addresses Transcription factor Sp1 (Homo sapiens) (UniProt P08047). In words: ATG_Sp1_CIS: Attagene CIS-FACTORIAL HepG2 Assay for human Specificity Protein 1 (Sp1) (AID 2282961; active means hit-call score of the fitted dose curve at least 0.9, where 1 is the maximum; inactive means score below 0.9). The note with it: HepG2 Sp1 cis-reporter transcription, actives raise or lower the signal. The gist of the method:
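Chemicals are dosed onto HepG2 cells transfected with multiple cis-promoter reporter constructs, and after 24 h reporter RNA is reverse-transcribed, PCR-amplified and resolved by capillary electrophoresis for fluorescence quantitation; activity is scored up or down against DMSO.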

Assay [4] has as its target Signal transducer and activator of transcription 3 (Homo sapiens) (UniProt P40763). In words: ATG_STAT3_CIS: Attagene CIS-FACTORIAL HepG2 Assay for human Signal Transducer and Activator of Transcription 3 (STAT3) (AID 2282963; active means hit-call score of the fitted dose curve at least 0.9, where 1 is the maximum; inactive means score below 0.9). The following applies: HepG2, Attagene cis-factorial STAT3 reporter transcription; actives raise or lower the signal. The method, boiled down:
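Uses human liver HepG2 transiently carrying cis-regulated reporter transcription units. Following 24 h dosing, reporter mRNA induction was detected by RT-PCR and capillary electrophoresis, analysed bidirectionally versus DMSO.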

Assay [5] can be described thus: ATG_M_32_TRANS: Attagene TRANS-FACTORIAL HepG2 Assay for M32 Transcription Factor (Internal Marker) (AID 2282984).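 Further: transcript level of a background control reporter unit measured by RT-PCR and capillary electrophoresis.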 The following applies: HepG2 Attagene TRANS M32 internal marker reporter. The gist of the method:
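Fluorescence-detected mRNA induction, HepG2 liver cells, 24 h after dosing. Multiple GAL4-UAS reporter units introduced by transient transfection; background-control endpoint analysed for gain of signal against DMSO.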

The target of assay [6] is Transcriptional activator Myb (Homo sapiens) (UniProt P10242). In words: ATG_Myb_CIS: Attagene CIS-FACTORIAL HepG2 Assay for human Myeloblastosis (Myb) Proto-Oncogene Transcription Factor (AID 2282986; active means hit-call score of the fitted dose curve at least 0.9, where 1 is the maximum; inactive means score below 0.9). The following applies: HepG2 Attagene CIS-FACTORIAL Myb reporter transcription; actives raise or lower the signal. The method, boiled down: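 Using HepG2 liver cells bearing transiently transfected cis-promoter reporter constructs, the assay measures induction or loss of reporter mRNA after 24 hours of dosing. Detection used fluorescently labeled RT-PCR products separated by capillary electrophoresis.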

Assay [7] can be described thus: ATG_NFI_CIS: Attagene CIS-FACTORIAL HepG2 Assay for human Nuclear Factor I (NFI) (AID 2282989; active means hit-call score of the fitted dose curve at least 0.9, where 1 is the maximum; inactive means score below 0.9). The following applies: HepG2 cis-regulatory reporter, NFI response element transcription; actives raise or lower the signal. The method, boiled down: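 HepG2, transient MRTU, 24 h exposure; RNA→cDNA→PCR→FAM label→HpaI→CE fluorescence. Bidirectional fit, DMSO = baseline.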

The nature of assay [8]: TOX21_p53_BLA_p2_viability: Viability Assessment in the Tox21 HCT-116 p53 Agonism Beta-lactamase Assay, Phase 2 (AID 2283591).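 Further: actives lower the ATP signal meaning cytotoxicity.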 The gist of the method: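 HCT-116 p53-bla cells (4000/well) rested 5 h at 37C, then received compounds in DMSO (217-fold dilution) for 16 h at 37C, 5% CO2. After the CCF4 read, CellTiter-Glo was added; ATP luminescence was read after 30 min at room temperature.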

The target in assay [9] is Cellular tumor antigen p53 (Homo sapiens) (UniProt P04637). In words: TOX21_p53_BLA_p2_ratio: Tox21 HCT-116 p53 Agonism Beta-lactamase Assay, Ratio, Phase 2 (AID 2283592). The method, boiled down: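 Readout: blue/green (460/530 nm) FRET emission ratio after 2 h CCF4-AM loading at room temperature, excitation 405 nm. HCT116 p53 bla cells, 16 h compound exposure at 37C, 5% CO2; agonist direction fitted against DMSO baseline.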

Assay [10] can be described thus: TOX21_p53_BLA_p4_viability: Viability Assessment in the Tox21 HCT-116 p53 Agonism Beta-lactamase Assay, Phase 4 (AID 2283597).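 Further: hits lower the luminescence signal meaning cytotoxicity.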 The method, boiled down: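 ATP content by CellTiter-Glo luminescence, 30 min RT, read after the beta-lactamase ratio step. Cells: HCT116, 4000/well, compound added after 5 h, exposure 16 h at 37C. Signal loss = reduced viability.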
Assay [11] deals with Cellular tumor antigen p53 (Homo sapiens) (UniProt P04637). In words: TOX21_p53_BLA_p5_ratio: Tox21 HCT-116 p53 Agonism Beta-lactamase Assay, Ratio, Phase 5 (AID 2283599). The gist of the method:
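HCT-116 cells carrying a p53-inducible beta-lactamase reporter were seeded at 4000 cells/well and dosed after 5 h with compound in DMSO (217-fold dilution). After 16 h at 37C, CCF4-AM substrate was added for 2 h, and the 460/530 nm emission ratio was scored as gain-of-signal versus DMSO.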

A short description of assay [12]: TOX21_p53_BLA_p5_viability: Viability Assessment in the Tox21 HCT-116 p53 Agonism Beta-lactamase Assay, Phase 5 (AID 2283600). The method, boiled down:
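ATP luminescence (CellTiter-Glo, 30 min, RT) served as the viability read-out, with loss of signal indicating cytotoxicity. Compounds in DMSO were pinned at a 217-fold dilution onto 4000 cells/well and incubated 16 h, 37C.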

Assay [13] has as its target Cellular tumor antigen p53 (Homo sapiens) (UniProt P04637). In words: TOX21_p53_BLA_p4_ratio: Tox21 HCT-116 p53 Agonism Beta-lactamase Assay, Ratio, Phase 4 (AID 2283601). The gist of the method:
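HCT116 cells carrying an inducible beta-lactamase reporter were plated at 4000 cells/well, rested 5 h, then exposed to compounds in DMSO (217-fold dilution) for 16 h at 37C. CCF4-AM substrate was loaded 2 h at room temperature; 460/530 nm emission ratio scored gain-of-signal versus DMSO.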

The target in assay [14] is Hepatocyte nuclear factor 4-alpha (Homo sapiens) (UniProt P41235). In words: ATG_HNF4a_TRANS: Attagene TRANS-FACTORIAL HepG2 Assay for human Hepatocyte Nuclear Factor 4 alpha (HNF4a) (AID 2282982). The note with it: HepG2 HNF4a transactivation reporter, mRNA readout. The method, boiled down: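 Using HepG2 liver cells transfected with GAL4-UAS reporter units, chemical-induced mRNA increases were assessed after 24 hours. Fluorescent RT-PCR fragments were separated by capillary electrophoresis and compared with DMSO negative controls.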

A short description of assay [15]: ATG_M_06_TRANS: Attagene TRANS-FACTORIAL HepG2 Assay for M06 Transcription Factor (Internal Marker) (AID 2282983).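 Further: reporter transcript level by RT-PCR then capillary electrophoresis fluorescence.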 The following applies: HepG2 Attagene TRANS M06 internal marker reporter. The method, boiled down:
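Read-out: fluorescent reporter cDNA fragments resolved by capillary electrophoresis after RT-PCR and HpaI cut. Source cells were HepG2 carrying transfected multi-reporter GAL4 constructs, dosed 24 h. Increase over DMSO control analysed.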

Assay [16] deals with Peroxisome proliferator-activated receptor gamma (Homo sapiens) (UniProt P37231). In words: ATG_PPARg_TRANS: Attagene TRANS-FACTORIAL HepG2 Assay for human Peroxisome Proliferator-activated Receptor-gamma (PPARg) (AID 2283007). The method, boiled down:
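Chimeric NR-Gal4 transactivation is measured in transiently transfected HepG2 cells by reporter mRNA induction at 24 h. Detection uses RT-PCR with fluorescent labelling and capillary electrophoresis; DMSO defines baseline.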

Assay [17] concerns the target human Retinoid X Receptor beta (RXRb), RXRB (gene 6257) (UniProt P28702). In words: ATG_RXRb_TRANS: Attagene TRANS-FACTORIAL HepG2 Assay for human Retinoid X Receptor beta (RXRb) (AID 2283013). The method, boiled down:
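Read-out: reporter mRNA induction via RT-PCR plus capillary electrophoresis fluorescence, analysed as signal increase relative to DMSO. Cells were human HepG2, transiently transfected with GAL4-UAS reporter constructs and chimeric receptor-Gal4 fusions, dosed for 24 h.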

Assay [18] deals with Cellular tumor antigen p53 (Homo sapiens) (UniProt P04637). In words: TOX21_p53_BLA_p3_ratio: Tox21 HCT-116 p53 Agonism Beta-lactamase Assay, Ratio, Phase 3 (AID 2283596). The method, boiled down:
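Cells were seeded at 4000/well, rested 5 h at 37C, then dosed with DMSO compound solutions (217-fold dilution) for 16 h. CCF4-AM substrate was loaded for 2 h at room temperature, and the 460/530 nm emission ratio was fitted for gain of signal versus DMSO.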

The nature of assay [19]: ATG_RORE_CIS: Attagene CIS-FACTORIAL HepG2 Assay for human RAR-related Orphan Receptor Element (RORE) (AID 2282959; active means hit-call score of the fitted dose curve at least 0.9, where 1 is the maximum; inactive means score below 0.9). The following applies: HepG2 Attagene cis-factorial RORE reporter, mRNA; actives raise or lower the signal. The gist of the method:
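Transfect HepG2 with MRTUs; treat 24 h; extract RNA; RT with oligo(dT); PCR with reporter-specific primers; 6-FAM primer extension; HpaI digest 2 h at 37 C; capillary electrophoresis. Fit vs DMSO, bidirectional.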

Assay [20] in a line: ACEA_ER_AUC_viability: ACEA Biosciences xCELLigence Real-Time Cell Analysis on Estrogen Receptor Agonism for Viability (AID 2283782).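 Further: hit means loss of impedance signal meaning reduced cell growth or viability.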 The method, boiled down: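 Continuous-exposure impedance cell analysis uses T-47D cells in charcoal-stripped serum, eight 1:4 dilutions topping at 100 uM final, biological duplicate. Area under the growth curve at 80 h is fitted against DMSO baseline.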

Results filed as inconclusive are left out. Some compounds were tested as several samples or in several runs, with calls that do not always agree. Active and inactive are the calls of the source. How the source made its calls, unless noted: active means hit-call score of the fitted dose curve at least 0.9, where 1 is the maximum; inconclusive means response in the unintended direction; inactive means score below 0.9.

Chain of human Retinoid X Receptor beta (RXRb), RXRB (gene 6257) (P28702 whole entry, looked up, the tested form may be a part): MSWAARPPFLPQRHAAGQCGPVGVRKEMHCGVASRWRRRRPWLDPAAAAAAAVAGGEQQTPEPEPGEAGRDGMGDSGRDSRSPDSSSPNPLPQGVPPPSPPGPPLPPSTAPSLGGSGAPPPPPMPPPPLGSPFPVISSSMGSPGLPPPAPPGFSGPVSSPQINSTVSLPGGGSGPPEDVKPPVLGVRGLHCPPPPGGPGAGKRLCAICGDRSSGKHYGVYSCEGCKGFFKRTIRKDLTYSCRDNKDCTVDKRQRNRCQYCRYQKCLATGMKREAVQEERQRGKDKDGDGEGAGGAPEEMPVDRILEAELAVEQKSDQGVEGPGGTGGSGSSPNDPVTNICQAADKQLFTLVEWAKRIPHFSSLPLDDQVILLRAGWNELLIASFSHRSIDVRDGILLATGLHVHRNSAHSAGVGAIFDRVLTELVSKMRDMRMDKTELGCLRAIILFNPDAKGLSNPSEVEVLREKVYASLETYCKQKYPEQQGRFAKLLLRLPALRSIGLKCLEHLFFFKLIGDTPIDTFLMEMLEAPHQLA
Chain of Hepatocyte nuclear factor 4-alpha (Homo sapiens) (P41235 whole entry, looked up, the tested form may be a part): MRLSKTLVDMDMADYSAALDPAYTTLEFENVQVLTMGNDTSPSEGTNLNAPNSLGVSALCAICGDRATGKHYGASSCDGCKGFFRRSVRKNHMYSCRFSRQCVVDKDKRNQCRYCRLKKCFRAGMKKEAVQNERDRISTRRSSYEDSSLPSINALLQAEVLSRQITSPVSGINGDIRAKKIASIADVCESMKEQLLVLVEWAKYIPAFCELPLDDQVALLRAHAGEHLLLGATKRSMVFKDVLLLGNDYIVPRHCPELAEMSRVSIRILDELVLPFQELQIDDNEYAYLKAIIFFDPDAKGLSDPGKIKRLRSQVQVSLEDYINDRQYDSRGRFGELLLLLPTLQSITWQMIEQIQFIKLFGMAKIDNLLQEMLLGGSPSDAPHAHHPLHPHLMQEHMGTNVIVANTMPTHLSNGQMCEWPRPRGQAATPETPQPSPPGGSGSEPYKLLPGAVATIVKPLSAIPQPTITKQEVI
Chain of Signal transducer and activator of transcription 3 (Homo sapiens) (P40763 whole entry, looked up): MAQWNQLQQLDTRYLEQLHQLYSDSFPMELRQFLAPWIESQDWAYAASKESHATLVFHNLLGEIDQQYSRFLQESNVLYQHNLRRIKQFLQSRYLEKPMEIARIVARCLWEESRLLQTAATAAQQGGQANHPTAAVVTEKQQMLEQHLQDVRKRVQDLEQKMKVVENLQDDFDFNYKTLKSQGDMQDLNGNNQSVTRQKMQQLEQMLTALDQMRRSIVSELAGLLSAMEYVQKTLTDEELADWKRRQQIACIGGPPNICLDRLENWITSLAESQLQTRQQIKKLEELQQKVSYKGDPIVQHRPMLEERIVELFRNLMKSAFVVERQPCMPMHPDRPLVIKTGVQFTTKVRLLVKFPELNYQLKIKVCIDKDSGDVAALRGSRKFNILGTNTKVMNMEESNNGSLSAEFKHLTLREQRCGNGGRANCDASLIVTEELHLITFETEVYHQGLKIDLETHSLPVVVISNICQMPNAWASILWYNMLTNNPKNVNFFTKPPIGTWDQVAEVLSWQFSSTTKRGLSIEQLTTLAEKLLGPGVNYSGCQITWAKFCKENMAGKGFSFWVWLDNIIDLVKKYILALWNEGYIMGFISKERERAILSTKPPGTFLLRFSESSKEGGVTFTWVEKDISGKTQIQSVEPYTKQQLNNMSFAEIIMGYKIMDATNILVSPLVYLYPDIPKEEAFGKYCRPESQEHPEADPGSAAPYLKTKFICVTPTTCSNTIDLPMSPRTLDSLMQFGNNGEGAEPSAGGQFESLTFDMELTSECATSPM
Chain of Transcription factor Sp1 (Homo sapiens) (P08047 whole entry, looked up): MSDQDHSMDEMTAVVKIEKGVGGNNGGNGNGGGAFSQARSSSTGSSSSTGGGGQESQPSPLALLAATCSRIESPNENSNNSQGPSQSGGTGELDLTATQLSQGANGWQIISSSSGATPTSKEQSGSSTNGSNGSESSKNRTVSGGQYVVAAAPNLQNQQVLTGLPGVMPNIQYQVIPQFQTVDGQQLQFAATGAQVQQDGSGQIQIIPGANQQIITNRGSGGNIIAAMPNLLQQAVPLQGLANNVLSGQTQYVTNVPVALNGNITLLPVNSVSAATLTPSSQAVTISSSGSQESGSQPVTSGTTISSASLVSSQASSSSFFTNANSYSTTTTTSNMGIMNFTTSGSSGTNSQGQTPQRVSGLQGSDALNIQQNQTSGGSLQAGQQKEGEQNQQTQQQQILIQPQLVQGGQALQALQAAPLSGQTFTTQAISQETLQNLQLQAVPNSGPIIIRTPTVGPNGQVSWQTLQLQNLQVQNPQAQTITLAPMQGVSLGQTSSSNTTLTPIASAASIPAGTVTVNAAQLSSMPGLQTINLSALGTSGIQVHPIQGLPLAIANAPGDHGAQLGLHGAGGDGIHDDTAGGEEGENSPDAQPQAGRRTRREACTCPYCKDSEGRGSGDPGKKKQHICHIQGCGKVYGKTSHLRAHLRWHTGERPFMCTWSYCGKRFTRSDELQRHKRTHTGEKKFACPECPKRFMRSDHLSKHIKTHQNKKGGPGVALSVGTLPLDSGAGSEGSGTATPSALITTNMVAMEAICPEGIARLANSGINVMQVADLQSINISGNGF
Chain of Transcriptional activator Myb (Homo sapiens) (P10242 whole entry, looked up): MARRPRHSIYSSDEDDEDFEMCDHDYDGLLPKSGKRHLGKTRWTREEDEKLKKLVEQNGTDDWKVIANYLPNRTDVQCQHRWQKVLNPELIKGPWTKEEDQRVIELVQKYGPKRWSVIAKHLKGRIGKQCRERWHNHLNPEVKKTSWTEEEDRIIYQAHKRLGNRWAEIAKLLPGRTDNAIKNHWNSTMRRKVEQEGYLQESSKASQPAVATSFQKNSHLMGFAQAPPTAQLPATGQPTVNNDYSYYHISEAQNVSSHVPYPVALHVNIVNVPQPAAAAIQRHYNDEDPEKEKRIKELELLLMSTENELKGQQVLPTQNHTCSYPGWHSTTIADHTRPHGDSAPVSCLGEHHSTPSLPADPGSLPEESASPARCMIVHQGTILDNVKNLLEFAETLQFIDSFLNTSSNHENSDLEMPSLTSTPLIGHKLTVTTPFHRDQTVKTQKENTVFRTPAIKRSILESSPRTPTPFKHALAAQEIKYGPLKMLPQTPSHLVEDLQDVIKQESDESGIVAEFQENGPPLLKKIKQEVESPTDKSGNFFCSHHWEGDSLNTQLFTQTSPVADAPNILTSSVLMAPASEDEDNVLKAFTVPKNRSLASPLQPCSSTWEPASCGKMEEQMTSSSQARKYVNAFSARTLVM
Chain of Peroxisome proliferator-activated receptor gamma (Homo sapiens) (P37231 whole entry, looked up, the tested form may be a part): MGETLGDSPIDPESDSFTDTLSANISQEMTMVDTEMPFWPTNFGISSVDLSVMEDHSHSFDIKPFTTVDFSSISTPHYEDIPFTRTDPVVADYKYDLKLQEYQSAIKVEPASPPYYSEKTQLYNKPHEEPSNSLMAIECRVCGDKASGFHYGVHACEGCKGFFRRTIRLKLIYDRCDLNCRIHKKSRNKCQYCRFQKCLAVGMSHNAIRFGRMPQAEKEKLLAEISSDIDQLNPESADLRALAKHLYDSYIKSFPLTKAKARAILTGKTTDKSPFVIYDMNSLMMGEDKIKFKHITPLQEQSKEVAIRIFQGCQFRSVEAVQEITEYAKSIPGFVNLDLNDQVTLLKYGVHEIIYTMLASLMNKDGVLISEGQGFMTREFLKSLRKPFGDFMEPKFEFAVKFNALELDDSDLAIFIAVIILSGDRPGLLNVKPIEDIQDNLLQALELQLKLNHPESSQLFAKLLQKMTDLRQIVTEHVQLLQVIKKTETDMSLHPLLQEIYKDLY
Chain of Cellular tumor antigen p53 (Homo sapiens) (P04637 whole entry, looked up): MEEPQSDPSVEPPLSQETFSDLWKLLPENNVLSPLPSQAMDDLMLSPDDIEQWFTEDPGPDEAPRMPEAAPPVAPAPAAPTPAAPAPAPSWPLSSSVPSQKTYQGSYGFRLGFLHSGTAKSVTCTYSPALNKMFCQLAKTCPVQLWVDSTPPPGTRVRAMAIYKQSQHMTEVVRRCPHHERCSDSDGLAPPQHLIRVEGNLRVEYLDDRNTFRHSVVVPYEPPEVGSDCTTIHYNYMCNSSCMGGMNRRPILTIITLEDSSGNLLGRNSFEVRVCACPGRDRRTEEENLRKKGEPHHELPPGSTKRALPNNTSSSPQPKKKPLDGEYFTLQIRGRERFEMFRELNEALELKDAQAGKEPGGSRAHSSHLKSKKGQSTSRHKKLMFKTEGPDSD

Usually AC50 stands for the midpoint of the concentration-response curve, whichever way the signal moves. For the compound `CN1C[C@H](C(=O)N[C@]2(C)O[C@@]3(O)[C@@H]4CCCN4C(=O)[C@H](Cc4ccccc4)N3C2=O)C=C2c3cccc4[nH]cc(c34)C[C@H]21`, the result in assay [1], in [2], in [3], in assay [4], in assay [5] and in assay [6] was inactive. Besides, the compound was called inactive in assay [7], in [8], in [9], in [10], in assay [11] and in assay [12]. In assay [13], the result was inactive. The AC50 in assay [10] was 71.4 µM (active).
Regarding `C=C(Cl)CCl`, the result in assay [1], in [3], in assay [4], in assay [14], in assay [15] and in [5] was inactive. Also, the compound was classed as inactive in assay [7], in [16], in assay [17], in [9], in assay [18] and in assay [10]. Moreover, the result in assay [11], in assay [12] and in [13] was inactive.
Consider `CCOC(=O)N(C)N=O`, for which the compound was classed as inactive in assay [1], in [19], in assay [3], in [4], in [15] and in [5]. Also, the outcome in assay [6], in assay [16], in [8], in assay [9], in assay [18] and in assay [11] was inactive. In addition, the compound was classed as inactive in assay [12].
`[CH3][Sn]([Cl])([Cl])[Cl]`: the outcome in assay [1], in assay [2], in assay [3], in assay [4], in assay [14] and in assay [15] was inactive. Moreover, the outcome in assay [6], in [16], in [8], in [18], in assay [11] and in assay [13] was inactive.
`O=[N+]([O-])c1ccc(Cl)cc1`: the compound was classed as inactive in assay [1], in [19], in assay [3], in assay [14], in [5] and in assay [6]. Further, the call in [8], in assay [9], in [10], in assay [11], in [12] and in assay [13] was inactive. The outcome in [20] was inactive.
Regarding `CCC(C)c1cc(C(C)(C)C)cc(-n2nc3ccccc3n2)c1O` (stereo unspecified), the call in assay [1], in assay [19], in assay [3], in assay [4], in [14] and in assay [15] was inactive. Also, the compound was called inactive in [5], in assay [7] and in assay [16]. Moreover, the AC50 in assay [17] was 8.72 µM (active).
Consider `CN(C)CCC#N`, for which the compound was called inactive in assay [1], in [19], in [4], in [14], in assay [15] and in assay [5]. The compound was called inactive in assay [7], in assay [16], in [17], in assay [8], in [9] and in assay [10]. For the same compound, the outcome in assay [11], in assay [12], in assay [13] and in assay [20] was inactive.
Turning to `CC(=O)/C=C/c1ccccc1`, the result in assay [1], in assay [2], in [19], in assay [3], in assay [4] and in assay [14] was inactive. Further, the result in [15], in assay [5], in [7] and in [17] was inactive. Besides, the AC50 in assay [16] is 32.1 µM (active); in assay [20], 85.1 µM (active).
With `Cc1cc(C)c(C2=C(OC(=O)CC(C)(C)C)C3(CCCC3)OC2=O)c(C)c1`, the compound was called inactive in [1], in [2], in assay [4], in [14], in assay [15] and in assay [5]. Besides, the call in assay [6] and in assay [20] was inactive. Moreover, the AC50 in [3] is 88.6 µM (active); in [16], 4.68 µM (active).
Regarding `c1ccc2c(c1)CCCC2`, the compound was classed as inactive in assay [1], in [2], in assay [19], in assay [3], in assay [4] and in assay [14]. In addition, the compound was called inactive in [5], in [6], in assay [7], in assay [8], in assay [18] and in [10]. Moreover, the outcome in assay [11], in assay [12], in [13] and in assay [20] was inactive.

The values are drawn from PubChem BioAssay (EPA / NIEHS).
